We go through 13 compounds from PubChem BioAssay (NCI).

Structures are written as SMILES. Compounds without any hit were thinned out: in the full panel of roughly 83,000, 20% have a hit.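 Single-concentration screen, 48 h exposure, 96-well plates. Endpoint: percent growth. Below 10 = active.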 Values without a mark were called inactive. Calls of active or inactive are those of the source.

The subject of the first experiment is OVCAR-5 ovarian. The experiment in a line: NCI-60 one-dose screen, 48 h (100 = growth as untreated, 0 = no growth, -100 = all killed). The settings on record: 10 µM unless noted.
Consider `CNc1ncc2cc(-c3ccc(-c4ncccc4F)cc3Cl)c(=O)n(CC3OCC(N)CO3)c2n1` (stereo not drawn), for which the growth was 44.1%.
Turning to `C#C[C@]1(O)CC[C@H]2[C@@H]3CC=C4c5sc(-c6ccc7c(c6)OCO7)nc5CC[C@]4(C)[C@H]3CC[C@@]21C`, the growth is 36.3%.
Consider `C=CCn1c(SCC(=O)Nc2ccc(C(=O)/C=C/c3ccc(C)cc3)cc2)nnc1-c1c[nH]c2ccccc12`, for which the growth is 99.6%.

For another experiment, the system named is OVCAR-4 ovarian. Described as above. The settings on record: 10 µM unless noted.
In the case of `O=S(=O)(NCCNc1nccc(-n2cnc3ccccc32)n1)c1ccc(Br)cc1`, the growth was 82.2%.
Consider `NS(=O)(=O)c1ccc(Nc2nc(N/N=C/c3ccccn3)nc(Nc3ccccc3)n2)cc1`, for which the growth was -20.3% (active).
On the same count and under the same terms, the value for `NC(N)=Nc1ccc(Oc2cccc(Nc3ccc(Br)c(C(F)(F)F)c3)c2)cc1` was 39.8%; that for `O=c1[nH]c2ccccc2cc1CSc1ccccc1Nc1nccc(-c2ccc(Cl)cc2)n1` was 86.2%.
Same read-out and setting: the value for `COc1ccccc1C(=O)Nc1cccc2c1C(=O)C(=O)C=C2` was 74.8%; that for `CCO/C=N/C1=C(C#N)C(c2ccc(F)cc2)c2sc3c(C)cccc3c2O1` (stereo not drawn) was 51%; that for `O=C(NNc1nc2cc(F)ccc2n2c(CN3CCCC3)ccc12)c1cnccn1` was 14.1%.
As for `COc1cc(-c2nn(C(C)(C)C)cc2-c2ccnc(NCCCNS(=O)(=O)c3ccccc3)n2)ccc1Cl`, the growth is 57.6%.
As for `O=C(NCc1ncc[nH]1)c1ccc(-c2nc3ccc4[nH]ncc4c3c3c2CCCC3)cc1`, the growth was 14.5%.
As to `O=C(NNc1nc2cc(F)ccc2n2c(CO)ccc12)c1cnccn1`, the growth is 20.5%.
